14-3-3 Bad PPI – disrupts binding of bovine 14-3-3 zeta to phospho-Bad peptide | 220,000 compounds, 0.71% hits | TR-FRET 14-3-3zeta/Dy647-pBad peptide displacement, 1 h | inhibition, % at 21.7 µM;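 active = inhibition above about 70%, limit read from the data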
Target sequence (P63103 whole entry, looked up): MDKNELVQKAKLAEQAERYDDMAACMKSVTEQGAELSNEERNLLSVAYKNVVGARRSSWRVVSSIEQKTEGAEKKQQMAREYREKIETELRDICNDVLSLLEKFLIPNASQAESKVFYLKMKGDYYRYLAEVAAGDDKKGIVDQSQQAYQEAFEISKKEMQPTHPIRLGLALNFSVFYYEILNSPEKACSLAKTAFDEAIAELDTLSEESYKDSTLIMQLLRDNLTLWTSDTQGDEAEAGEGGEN
Mcl-1 Bim block – human Bim-Mcl-1 interaction inhibition; inhibition, % at 10 µM; AID 1009; Bead-based flow cytometry, Bim peptide-Mcl-1 binding; Q07820; 190,000 compounds, 0.1% hits; in the data active = inhibition above about 40%
Target sequence (Q07820 whole entry, looked up): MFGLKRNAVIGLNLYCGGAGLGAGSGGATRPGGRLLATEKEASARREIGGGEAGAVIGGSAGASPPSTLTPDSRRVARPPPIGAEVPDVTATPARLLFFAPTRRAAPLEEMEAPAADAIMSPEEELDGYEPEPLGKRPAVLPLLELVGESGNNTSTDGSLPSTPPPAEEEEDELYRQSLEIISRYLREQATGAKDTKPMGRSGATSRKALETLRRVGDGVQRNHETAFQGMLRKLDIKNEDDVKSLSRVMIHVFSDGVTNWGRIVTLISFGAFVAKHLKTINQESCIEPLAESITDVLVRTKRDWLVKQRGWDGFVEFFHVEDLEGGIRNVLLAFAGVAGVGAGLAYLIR
Hck-Nef inh – blocks Nef-activated human Hck kinase; P08631; Recombinant Hck-YEEI plus Nef, Z-Lyte FRET kinase assay; inhibition, % at 20 µM; 220,000 compounds, 0.68% hits;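 active = Hck-Nef kinase inhibition above about 50%, limit read from the data; inactive = inhibition below that limit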
Pf gametocyte – inhibitors of late stage P. falciparum gametocyte viability; AID 743093; inhibition, % at 10.9 µM; 150,000 compounds, 0.065% hits; P. falciparum stage V gametocytes, ATP luminescence, 24 h;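 active = inhibition above the mean plus 3 SD of compounds within the control limits, set per campaign, cut at about 38% in these data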
Mcl1-Noxa inh – disrupts binding of human Mcl-1 to Noxa peptide; Q07820; TR-FRET Mcl-1/Noxa peptide binding, 2 h; inhibition, % at 21.7 µM; 220,000 compounds, 1.5% hits; AID 1022;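 active = compounds that cut the protein-peptide binding signal by more than 50% relative to plate controls in a single-dose test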;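 note: His-tagged Mcl-1 with rhodamine Noxa BH3 peptide and terbium anti-His antibody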
Mcl1 Bid PPI – Mcl-1/Bid interaction inhibition. Q07820. TR-FRET Mcl-1/Bid-Dy647 peptide binding, 1536-well. inhibition, % at 21.7 µM. 220,000 compounds, 0.97% hits. AID 1021;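 active = compounds that cut the binding signal by more than half at the single screening dose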;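 note: His-tagged Mcl-1 with europium anti-His antibody binding Bid BH3 peptide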
Each line names hits and unclear results; the compound was inactive in the other large screens. The list is not random: actives were taken first. Their share in the collection is about 2.9%.

COc1ccc(OCCNC(=O)/C=C/c2ccc([N+](=O)[O-])cc2)cc1	none
CC(C)(C)c1cc(CN2CCN(CCO)CC2)cc(C(C)(C)C)c1O	Mcl1 Bid PPI 62.3 (no result: Pf gametocyte)
C=CSc1sc(Cl)c(N2CCOCC2)c1[N+](=O)[O-]	none
O=C(O)CCCNc1ccc(S(=O)(=O)Nc2ccccc2C(=O)O)cc1C(=O)O	Mcl1-Noxa inh 60 (no result: Pf gametocyte)
COC(=O)c1sccc1NC(=O)c1cc(C)on1	Mcl1 Bid PPI 63 (no result: Pf gametocyte)
COc1cc(C2C(C#N)=C(N)Oc3cc(O)ccc32)cc(OC)c1OC (centres undefined)	Mcl1 Bid PPI 59.6 (no result: Pf gametocyte)
CCN(CC)C(=O)c1ccc(Nc2nnc(C)c3ccccc23)cc1	none
O=C(CSc1nc2[nH]ncc2c(=O)n1-c1ccc(Cl)c(Cl)c1)NCc1ccccc1Cl	none
COC(=O)c1ccccc1NC(=O)c1cc(-c2ccc(O)cc2)on1	Mcl1-Noxa inh 68 (no result: Pf gametocyte)
CC(=O)C(C(C)=O)c1c(Cl)c(O)c(O)c2c(C(=O)c3ccccc3)coc12	Mcl1-Noxa inh 56 (no result: Pf gametocyte)
CN(C)c1ccc(-c2n[nH]c(=S)n2-c2ccccc2)cc1	Mcl1-Noxa inh 51 (no result: Pf gametocyte)
Clc1ccc(-c2nc(-c3cnccn3)no2)cc1	none (no result: Mcl-1 Bim block)
CN1CCN(C(=O)c2cc(-c3ccco3)on2)CC1	none (no result: Pf gametocyte)
COc1cc(/C=C2/NC(=O)N(Cc3ccccc3F)C2=O)cc(OC)c1O	Mcl-1 Bim block 51.0, Mcl1-Noxa inh 56.8 (no result: Pf gametocyte)
C=CCn1c(=N)c(C(=O)NCCCOC)cc2c(=O)n3ccccc3nc21	Hck-Nef inh active (not shown: Pf gametocyte)
Cc1ccc(NC(=O)CSc2nnc(-c3ccccn3)n2N)cc1F	none (no result: Mcl-1 Bim block)
O=C(Cn1ncc(Cl)c(Cl)c1=O)N1CCc2ccccc21	none
Cc1nn(C)c(C)c1S(=O)(=O)N(CC(=O)NCCCOC(C)C)c1ccc(C(C)C)cc1	none
CC(C)C[C@@H](CN1C(N)=NC[C@@H]1C)NC(=O)CC12CC3CC(CC(C3)C1)C2	none (no result: 14-3-3 Bad PPI, Mcl-1 Bim block, Hck-Nef inh, Mcl1-Noxa inh, Mcl1 Bid PPI)
CCC(=O)Nc1ccc(N2CCC(C)CC2)cc1	none (no result: Pf gametocyte)
O=C(O)c1ccc(N/N=C/c2ccc(-c3ccc(Cl)cc3Cl)o2)cc1	Mcl1-Noxa inh 108.2 (no result: Mcl-1 Bim block)
CCOc1ccc(-c2csc3ncn(-c4ccc(OC)cc4)c(=O)c23)cc1	Mcl1 Bid PPI 84
O=C(c1ccc(Cl)cc1)c1c[nH]cc1-c1ccccc1	none
CN(C)c1ccc(/C=N/NC(=O)c2nnn(-c3nonc3N)c2COc2ccc(F)cc2)cc1	Mcl1-Noxa inh 59 (no result: Mcl-1 Bim block)
CNC(=S)Nc1sc2c(c1C(=O)OC)CCC2	Mcl1-Noxa inh 75.0
O=S(=O)(c1ccc2nc(Cc3cccc(C(F)(F)F)c3)[nH]c2c1)N1CCOCC1	none (no result: Pf gametocyte)
CN(C)c1ccc(CNCCC2(O)CCOC(C)(C)C2)cc1 (centres undefined)	14-3-3 Bad PPI 75 (no result: Pf gametocyte)
O=C(CN1CCN(Cc2ccccc2Cl)CC1)N/N=C/c1ccccn1	Mcl1-Noxa inh 69 (no result: Mcl-1 Bim block)
COc1ccc(NC(=O)CCN2C(=O)c3ccc([N+](=O)[O-])cc3C2=O)c(OC)c1	none
CCN1CCN(CCOc2ccccc2-c2ccccc2)CC1	none
Cc1ccc(S(=O)(=O)N2c3ccccc3-c3c(ssc3=S)C2(C)C)cc1	none
N#Cc1cccc(NC(=O)CSc2ccc3c4c(cccc24)C(=O)c2ccccc2-3)c1	Mcl1 Bid PPI 74 (no result: Pf gametocyte)
CC(C)CN(C(=O)c1nn(C)c(=O)c2ccccc12)c1nc2ccccc2s1	none (no result: Pf gametocyte)
O=c1oc2ccccc2cc1-c1csc(Nc2nc3c(F)cccc3s2)n1	Mcl1-Noxa inh 70
CC(C)(C)c1c(Cl)c(O)c(-c2ccccc2)c(=O)n1-c1ccccc1	14-3-3 Bad PPI 80, Mcl1 Bid PPI 86
Cc1ccc(-n2nc3ccc(NC(=O)C(C)C)cc3n2)cc1	none
COc1ccc(OC)c(/C=N/NC(=O)CSc2cc(C)nc3c(OC)cccc23)c1	14-3-3 Bad PPI 86.2
CCCCN1C(=O)C2C3C=CC(C2C1=O)C1C2C(=O)N(CCCC)C(=O)C2C31 (centres undefined)	none
Cc1ccc(-c2cc(C(=O)NCc3ccc4c(c3)OCO4)[nH]n2)c(O)c1C	none
CCOc1ccc(NC(=O)CSC(N)=O)cc1	none (no result: Pf gametocyte)
COC/C=C/C1=CC2=CC(=O)C(C)(OC(=O)c3ccco3)C(=O)C2=CO1 (centres undefined)	Mcl1-Noxa inh 93 (no result: Mcl-1 Bim block, Pf gametocyte)
Cc1cccc2cc(-c3nc4c(C)cccn4c3NCc3ccco3)c(=O)[nH]c12	none (no result: Pf gametocyte)
CSCCOC(=O)COc1ccc(/C=N/NC(=O)c2nn(C)cc2Cl)cc1	none
O=C1C(C=NCc2ccncc2)=C(O)c2ccccc21	Mcl1 Bid PPI 96 (no result: Pf gametocyte)
CCn1cnc2scc(-c3ccc(OC)cc3)c2c1=O	none (no result: 14-3-3 Bad PPI, Mcl-1 Bim block, Hck-Nef inh, Mcl1-Noxa inh, Mcl1 Bid PPI)
N#Cc1ccsc1NC(=O)CSc1nnnn1-c1ccc(O)cc1	Mcl1-Noxa inh 66
C=CCOc1c2ccc(C(=O)NCc3ccccc3OC)cc2nn1C	Mcl1 Bid PPI 63.6
C#CCOCCOCCOCCNc1nc(N2CCN(C(=O)[C@H](CCC(=O)O)n3cc(C(N)Cc4ccc(O)cc4)nn3)CC2)nc(N2CCN(C(=O)[C@H](CCC(=O)O)n3cc(C(N)CC(C)C)nn3)CC2)n1 (some centres undefined)	Mcl1 Bid PPI 60 (no result: Pf gametocyte)
COc1ccc(NC(=O)CN2CCOCC2)cc1	14-3-3 Bad PPI 73, Mcl1 Bid PPI 71
CN(C1=NC(=O)CS1)c1ccc(O)cc1	Mcl1 Bid PPI 97 (no result: Mcl-1 Bim block)
Cc1ccc(N=Nc2c(N)[nH]n3c(=O)cc(-c4ccccc4)nc23)cc1	Mcl1-Noxa inh 81, Mcl1 Bid PPI 76
N/C(=N\O)C1COc2ccccc2O1 (centres undefined)	14-3-3 Bad PPI 84
CC1CCN(c2ccc(NC(=O)Cc3ccccc3)cc2)CC1	Mcl1-Noxa inh 87
COc1ccc(NC(=O)Cc2c(SC)c3ccccc3n2Cc2ccccc2)cc1	Mcl1-Noxa inh 77.5 (no result: Pf gametocyte)
Cc1cc(C)cc(OCC(=O)N/N=C/c2ccccn2)c1	none (no result: Mcl-1 Bim block)
S=C(Nc1cccc(Cl)c1Cl)Nn1cnnc1	none (no result: Pf gametocyte)
CCCCNC(=S)N1CCN(C)CC1	none
N#Cc1c(-c2ccco2)cc(-c2ccccc2)[nH]c1=O	none (no result: Mcl-1 Bim block)
Cc1cc(C)n(-c2ccc(C(=O)Nc3ccc4c(c3)OCCO4)cc2)n1	none (no result: Pf gametocyte)
Cc1cc(C(=O)NC2CCCc3ccccc32)no1 (centres undefined)	Mcl-1 Bim block 46.0 (no result: Pf gametocyte)
Cc1[nH]n(C(N)=S)c(=O)c1N=Nc1ccc2ccccc2c1	none
CSCCC(NC(N)=O)C(=O)N(C)CC(=O)Nc1cc(C)ccc1C (centres undefined)	none (no result: Pf gametocyte)

Screening results as filed in PubChem BioAssay.
